About 14,000 (4.5%) of roughly 310,000 compounds showed an effect of 50% or more. The effect is printed as a negative number. Shown is part of a subset that was picked to be rich in strong results.
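Also: peak tail current of the secondary pulse compared with the same well before compound.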

The target in this experiment is human ether-à-go-go-related gene (hERG) potassium channel (human, UniProt Q12809). Put plainly: primary screen, population patch clamp on CHO cells stably expressing hERG; higher = less effect of the substance.
human ether-à-go-go-related gene (hERG) potassium channel, sequence (Q12809 whole entry, looked up): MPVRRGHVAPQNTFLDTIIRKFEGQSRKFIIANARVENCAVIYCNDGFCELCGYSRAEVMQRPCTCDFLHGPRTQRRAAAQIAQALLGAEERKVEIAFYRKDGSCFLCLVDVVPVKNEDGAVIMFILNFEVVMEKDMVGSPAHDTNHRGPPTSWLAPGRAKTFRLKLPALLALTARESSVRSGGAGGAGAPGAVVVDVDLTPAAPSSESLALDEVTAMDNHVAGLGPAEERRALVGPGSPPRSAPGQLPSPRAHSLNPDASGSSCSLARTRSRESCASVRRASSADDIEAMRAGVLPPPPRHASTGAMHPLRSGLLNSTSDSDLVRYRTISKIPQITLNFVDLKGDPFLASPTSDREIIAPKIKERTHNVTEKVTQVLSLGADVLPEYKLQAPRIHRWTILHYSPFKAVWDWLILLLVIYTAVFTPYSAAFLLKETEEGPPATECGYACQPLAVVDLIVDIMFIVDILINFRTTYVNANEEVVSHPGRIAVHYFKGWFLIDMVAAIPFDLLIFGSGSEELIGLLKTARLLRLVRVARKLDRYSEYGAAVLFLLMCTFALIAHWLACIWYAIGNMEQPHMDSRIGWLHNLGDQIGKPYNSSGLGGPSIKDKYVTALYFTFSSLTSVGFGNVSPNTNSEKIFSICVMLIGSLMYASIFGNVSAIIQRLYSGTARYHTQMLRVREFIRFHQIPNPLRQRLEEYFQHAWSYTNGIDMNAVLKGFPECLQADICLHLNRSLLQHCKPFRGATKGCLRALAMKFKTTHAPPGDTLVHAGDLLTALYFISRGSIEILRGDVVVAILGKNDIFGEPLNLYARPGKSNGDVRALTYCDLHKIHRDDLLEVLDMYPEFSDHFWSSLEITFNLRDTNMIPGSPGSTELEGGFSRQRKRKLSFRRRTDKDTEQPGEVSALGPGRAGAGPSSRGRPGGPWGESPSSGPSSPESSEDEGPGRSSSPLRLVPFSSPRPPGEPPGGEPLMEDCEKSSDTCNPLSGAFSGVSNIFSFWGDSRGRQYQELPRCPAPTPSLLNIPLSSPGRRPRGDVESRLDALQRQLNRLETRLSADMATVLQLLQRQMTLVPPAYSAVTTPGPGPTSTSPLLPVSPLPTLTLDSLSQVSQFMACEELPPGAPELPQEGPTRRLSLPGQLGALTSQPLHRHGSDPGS
Take `CC1Cc2cc(/C(O)=C3\C(=O)C(=O)N(CCN(C)C)C3c3ccccc3F)ccc2O1` (stereo not shown): the “hERG current change (%, negative = inhibition) at 10uM” value is recorded as 2.94%.
As for `C=C(C)[C@@H]1CC=C(CN2CCC(CCOC)(C(=O)OCC)CC2)CC1`, the figure is -64.7%; as for `CCOC(=O)C1=C(C)NC(=S)NC1c1ccc(OCC(=O)N2CCCCCC2)c(OC)c1` (stereo not shown), 14.2%.
Consider `Cl.O=C(Nc1cccc(C(F)(F)F)c1)c1cccnc1N1CCN(c2ccccc2)CC1`, for which the “hERG current change (%, negative = inhibition) at 10uM” value is 7.25%.
For `O=C(Cn1nnc(-c2ccccc2NC(=O)c2ccco2)n1)Nc1ccccc1`, the “hERG current change (%, negative = inhibition) at 10uM” value turned out to be 16.1%.
As for `C=CCSC1=C(C#N)C2(CCCCC2)C(C#N)C(=O)N1` (stereo not shown), the figure is -3.87%.
For the molecule `O=C(O)CCn1cc(/C=C2\SC(=S)NC2=O)c(-c2ccccc2)n1`, the “hERG current change (%, negative = inhibition) at 10uM” value is reported as 21.8%.
As for `CC(C)[C@H](NC(=O)c1ccco1)C(=O)OCC(=O)N1CC(=O)Nc2ccccc21`, the figure is 13.3%; as for `CN(C)C(=O)/C(=C/c1ccc(-c2cccc([N+](=O)[O-])c2)o1)NC(=O)c1ccccc1`, -21.3%; as for `COCCc1nnc(NC(=O)Cc2ccccc2)s1`, 4.67%.
With `CN(C)CCN(Cc1ccco1)S(=O)(=O)c1ccc(-c2ccc(=O)[nH]n2)s1` the figure was -64.4%.
As for `O=C(O)c1ccc(/C=N/Nc2ncc(C(F)(F)F)cc2Cl)cc1`, the figure is 3.54%.
In the case of `COc1ccc(S(=O)(=O)Nc2cc(C(=O)NCCCN3CCOCC3)ccc2N2CCOCC2)cc1`, the “hERG current change (%, negative = inhibition) at 10uM” value is 25%.
As for `CCOC(=O)c1c(CCl)nc2ccccc2c1-c1ccccc1`, the figure is 5.72%; as for `CN(C(=O)CSc1nc2ccc([N+](=O)[O-])cc2s1)C1CCS(=O)(=O)C1` (stereo not shown), -55.9%; as for `COc1ccc(NC(=O)CN2CCc3ccccc3C2)c(OC)c1`, -6.9%.
As for `CSc1n[nH]c2nc3c(c(=O)n12)C1(CCCCC1)Cc1ccccc1-3`, the figure is -13%.
Turning to `COc1ccc(C(=O)C2CCCN(C(=O)c3cc(C)on3)C2)cc1F` (stereo not shown), the “hERG current change (%, negative = inhibition) at 10uM” value was -6.98%.
As for `COC(=O)N1CCN(c2ccc(OC)cc2)CC1`, the figure is 4.33%; as for `COC(=O)c1nn(-c2c(C)n(C)n(-c3ccccc3)c2=O)cc1O`, 5.84%.
As for `O=C(CCNC(=O)c1ccc(Br)cc1)Nc1cccc(S(=O)(=O)N2CCCC2)c1`, the figure is -32.7%.
As to `CCOc1ccc(CN(C)CCc2ccccn2)cc1.O=C(O)C(=O)O`, the “hERG current change (%, negative = inhibition) at 10uM” value was -77.8%.
On to `CCOC(=O)c1c(C)[nH]c(C2=NNC(=NC3CC3)SC2)c1C`, for which the “hERG current change (%, negative = inhibition) at 10uM” value is -30.1%.
As for `Cc1ccc(CN2CCC(n3nccc3NC(=O)CCOc3ccccc3)CC2)cc1C`, the “hERG current change (%, negative = inhibition) at 10uM” value is on record as -48.2%.
Turning to `CC(C)Cn1c(N)c(C(=O)COC(=O)Cc2cccc(C(F)(F)F)c2)c(=O)n(C)c1=O`, the “hERG current change (%, negative = inhibition) at 10uM” value was -54.5%.

Source of the values: PMC4336329 (PLoS ONE, 2015).
